Results on 16 sequences are retold here after the supplement of paper PMC10338343.

± gives the standard deviation.

The subject of this assay is MILI (PIWIL2) piRISC loaded with piRNA #1 (26 nt). Put plainly: pre-steady-state target cleavage rate (min^-1); guide: piRNA #1 5'p-UGAGGUAGUAGGUUGUAUAGUAUCCA; MIWI and MILI are mouse PIWI proteins and EfPiwi is from a freshwater sponge; tags in brackets are library labels; higher = faster piRNA-guided slicing of the target. Conditions: auxiliary factor: 500 nM mouse GTSF1. Summed up: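 The method was Cleave-'n-Seq, in which uncleaved targets from a transcribed, DNA-blocked target RNA library were sequenced after exposure to active affinity-purified piRISC carrying one synthetic guide, with or without GTSF1 partner protein. Reactions contained 0.1 nM library, 1 nM piRISC and, where present, 500 nM GTSF1 in HEPES–potassium acetate buffer at 33 °C for 0–8 or 0–960 min. Reads were normalised to depth and to weakly complementary targets, three trials were pooled, and k3 was capped at 0.0001 min^-1. The pre-steady-state cleavage rate came from a burst-and-steady-state fit.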
As to GGAGAGGAUACUAAACAACCUACUAGCUCA, the “pre-steady-state target cleavage rate” value came out at 0.0547 ± 0.012.

Take GGAGACCUAUCUAUACAUGCUACUACCUCA: the “pre-steady-state target cleavage rate” value was 0.0973 ± 0.012.

In the case of GGAGACCUAUGUAAACAACCUACUACCUCA, the “pre-steady-state target cleavage rate” value was 0.0131 ± 0.0032.

Turning to GGAGACCUUACAAUUCAACCUACUACCUCA, the “pre-steady-state target cleavage rate” value came out at 0.102 ± 0.013.

For the sequence GGAGACCUAUGAAAACAACCUACUAGCUCA, the “pre-steady-state target cleavage rate” value was determined as 0.00432 ± 0.0025.

Take GGAGACCUUACUAUACAACCUAGAACCUCA: the “pre-steady-state target cleavage rate” value came out at 0.00842 ± 0.0033.

On to GGAGACCUUUCUAUACAACCUACUUCCUCA, for which the “pre-steady-state target cleavage rate” value worked out at 0.0321 ± 0.0062.

On to GGAGACCUAUCAAUACAACCAACUACCUCA, for which the “pre-steady-state target cleavage rate” value came to 0.00756 ± 0.0033.

Take GGAGACCUAACUAUACAACCUACUAACCUCA: the “pre-steady-state target cleavage rate” value worked out at 0.187 ± 0.028.

GGAGACCUUACUAUUCAACCUACUAGCUCA: the “pre-steady-state target cleavage rate” value worked out at 0.0771 ± 0.014.

As to GGAGACCUAACUAUUCAACCUACUACGUCA, the “pre-steady-state target cleavage rate” value amounted to 0.0338 ± 0.011.

For GGAGAGGUUAGUAUACAACCUACUACCUCA, the “pre-steady-state target cleavage rate” value was found to be 0.0314 ± 0.0096.

As for GGAGUGGAAACUAUACAACCUACUACCUCA, the “pre-steady-state target cleavage rate” value was found to be 0.225 ± 0.02.

Take GGAGACCUAUCUAUACAAGGUACUACCUCA: the “pre-steady-state target cleavage rate” value came to 0.0563 ± 0.0083.

Regarding GGAGUGGAUACUAUACAACCUAUACCUCA, the “pre-steady-state target cleavage rate” value worked out at 0.0048 ± 0.002.

Consider GGAGACCUUACUAUACUACCUACUACCUGA, for which the “pre-steady-state target cleavage rate” value turned out to be 0.105 ± 0.014.
